tim10-1 inh: tim10-1 yeast growth inhibition; S. cerevisiae tim10-1 ts strain growth, BacTiter-Glo, 24 h; inhibition, % at 20 µM; 330,000 compounds, 2.2% hits; AID 463190;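 active = inhibition of at least 40%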;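 also: mutant grown at 25 °C; 0% = DMSO wells with yeast and 100% = wells holding no yeast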
NALP3 yeast inh: blocks the NALP3 inflammasome reconstituted in yeast; inhibition, % at 10 µM; 330,000 compounds, 0.39% hits; Yeast reconstituted NLRP3/ASC/caspase-1, beta-gal luminescence, 24 h;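 active = inhibition of 50% or more; inactive = inhibition below 50%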;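 also: plate controls were induced DMSO wells for no effect and uninduced yeast grown without galactose for full effect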
NALP1 yeast inh: NALP1 inhibition; S. cerevisiae NALP1/ASC/caspase-1 growth, X-gal OD620, 72 h; inhibition, % at 10 µM; 280,000 compounds, 0.61% hits; AID 2071; in the data active = inhibition mostly above about 24%, no sharp cut-off; inactive = mostly below about 32%
TIM10 inh: inhibits growth of TIM10 yeast strain; 330,000 compounds, 1.4% hits; AID 463195; inhibition, % at 10 µM; S. cerevisiae TIM10 strain growth, BacTiter-Glo luminescence, 24 h;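 active = inhibition of 40% or more at the single tested concentration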;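 also: wild-type TIM10 isogenic control strain grown at permissive 25 °C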
tim23-1 inh: growth inhibitors of tim23-1 mutant yeast; AID 463212; S. cerevisiae tim23-1 growth, BacTiter-Glo luminescence, 24 h; 330,000 compounds, 1.3% hits; inhibition, % at 20 µM;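 active = growth inhibition of the mutant yeast at or above 50%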;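 also: temperature-sensitive mutant grown at 25 °C; plate controls were DMSO-treated mutant yeast for no effect and medium wells lacking yeast for full effect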
NALP3 confirm: NALP3 inhibition confirmation in yeast; yeast expressing human NALP3, luminescence; inhibition, % at 10 µM; 1,300 compounds, 81% hits; shares compounds with NALP3 yeast inh; in the data active = inhibition above about 48%
Casp1 ASC ctr: active in yeast caspase-1-ASC counter-screen for NALP3 inhibitors | 1,000 compounds, 66% hits | AID 488784 | inhibition, % at 10 µM | yeast expressing Caspase-1-ASC, luminescence counter screen | shares compounds with NALP3 yeast inh
NALP3 retest: yeast NALP3 inhibition, confirmed on retest; shares compounds with NALP3 yeast inh; yeast expressing human NALP3, luminescence read-out; inhibition, % at 10 µM; 1,000 compounds, 53% hits
An asterisk follows results filed as active. Sampled rows, rich in hits. Any-hit rate of the full collection: about 4.1%. Rule as the data show it, unless noted: active = inhibition above about 50%; inactive = the rest.

CN1CCN(c2ccccc2/C=C2/C(=O)Nc3ccccc32)CC1 was read as tim10-1 inh 18, NALP3 yeast inh 28, NALP1 yeast inh 2, TIM10 inh -11 and tim23-1 inh 20.
Screening Nc1nc2ccccc2cc1-c1cccs1 returned tim10-1 inh 14, NALP3 yeast inh 51*, NALP1 yeast inh 32, TIM10 inh 1, tim23-1 inh 35, NALP3 confirm 69*, Casp1 ASC ctr 59* and NALP3 retest 63*.
CC(C)c1nnc(SCC(=O)NC2CCCCC2)n1C was read as tim10-1 inh 1, NALP3 yeast inh 20, NALP1 yeast inh 9, TIM10 inh 0 and tim23-1 inh -3.
For CCOc1cc(C=O)ccc1OCCSc1ccc(C)cc1 the results were tim10-1 inh 0, NALP3 yeast inh 65*, NALP1 yeast inh 19, TIM10 inh -3, tim23-1 inh 16, NALP3 confirm 69*, Casp1 ASC ctr 65* and NALP3 retest 39.
COc1ccc(CNS(=O)(=O)c2cccc(S(=O)(=O)N3CCOCC3)c2)cc1 was read as tim10-1 inh -2, NALP3 yeast inh 13, NALP1 yeast inh -11, TIM10 inh -4 and tim23-1 inh -6.
`Nc1nc2ccccc2cc1S(=O)(=O)c1ccccc1` gave tim10-1 inh -18, NALP3 yeast inh 83*, NALP1 yeast inh 0, TIM10 inh -28, tim23-1 inh 12 and NALP3 confirm 87*.
O=C(NC1CC1)c1c(O)c2ccccc2[nH]c1=O was read as tim10-1 inh -23, NALP3 yeast inh 69*, NALP1 yeast inh 28, TIM10 inh 14, tim23-1 inh 33, NALP3 confirm 75*, Casp1 ASC ctr 40 and NALP3 retest 46.
For O=C(O)CCN1C(=O)c2ccc(NC(=O)Cc3ccc(Cl)cc3)cc2C1=O the results were tim10-1 inh -3, NALP3 yeast inh 17, NALP1 yeast inh -2, TIM10 inh -12 and tim23-1 inh 2.
For Cc1nc2ccc(NS(=O)(=O)c3c(F)cccc3F)cc2s1 the results were tim10-1 inh 9, NALP3 yeast inh -3, TIM10 inh 4 and tim23-1 inh 22.
For O=C1CN(C(=O)COC(=O)c2ccc[n+]([O-])c2)c2ccccc2N1 the results were tim10-1 inh 12, NALP3 yeast inh 7, NALP1 yeast inh -28, TIM10 inh 8 and tim23-1 inh 3.
`O=C(c1ccccc1)n1ccc(-c2cnc(-c3ccccc3)s2)n1` gave tim10-1 inh -10, NALP3 yeast inh 62*, NALP1 yeast inh 4, TIM10 inh 0, tim23-1 inh 10, NALP3 confirm 60*, Casp1 ASC ctr 25 and NALP3 retest 10.
COc1ccc(CNC(=O)[C@]2(C)CCC[C@@]3(C)C4CC[C@@]5(C)C[C@]4(CCC32)CC5=O)cc1 (stereo not given in full) was read as tim10-1 inh -14, NALP3 yeast inh 51*, TIM10 inh -53, tim23-1 inh 13 and NALP3 confirm 35.
For CCCCCCCCNC(C)C(O)c1ccc(SC(C)C)cc1 (stereo not given) the results were tim10-1 inh 21, NALP3 yeast inh 67*, NALP1 yeast inh 78*, TIM10 inh -81, tim23-1 inh 38, NALP3 confirm 64*, Casp1 ASC ctr 52* and NALP3 retest 64*.
O=C(Nc1ccc(Nc2ccccc2)cc1)C(Cl)Cl was read as tim10-1 inh 6, NALP3 yeast inh 34, NALP1 yeast inh 56, TIM10 inh 29 and tim23-1 inh 37.
Screening CCCCN1CC(=O)N2[C@H]3c4cc(Br)ccc4OC[C@@H]3[C@H](C(=O)OCC)[C@]2(C)C1=O returned tim10-1 inh -10, NALP3 yeast inh 6, TIM10 inh -2 and tim23-1 inh 2.
`NCCc1nnc(SCc2ccccc2F)o1` gave tim10-1 inh 9, NALP3 yeast inh 63*, NALP1 yeast inh 16, TIM10 inh 4, tim23-1 inh 1, NALP3 confirm 74*, Casp1 ASC ctr 68* and NALP3 retest 70*.
Screening CCc1ccccc1NC(=O)CC1CS(=O)(=O)CC1CC(=O)Nc1ccccc1CC (stereo not given) returned tim10-1 inh 11, NALP3 yeast inh 5, NALP1 yeast inh 21, TIM10 inh 6 and tim23-1 inh -1.
`NCCC(=O)NCCc1cnc[nH]1` gave tim10-1 inh -8, NALP3 yeast inh 66*, TIM10 inh 2, tim23-1 inh -7, NALP3 confirm 76*, Casp1 ASC ctr 63* and NALP3 retest 72*.
N#C/C(=C/c1ccc(OCc2ccccc2)cc1)C(=O)NC1CCCCC1 was read as tim10-1 inh 17, NALP3 yeast inh 24, NALP1 yeast inh 40, TIM10 inh -11 and tim23-1 inh 3.
Nc1c(-c2ccccc2)cnn1-c1cccc(C(F)(F)F)c1 was read as tim10-1 inh -25, NALP3 yeast inh 60*, NALP1 yeast inh 43, TIM10 inh -41, tim23-1 inh -16, NALP3 confirm 62*, Casp1 ASC ctr 62* and NALP3 retest 53*.
Screening CC1CCc2c(C(=O)Nc3ccc(N4CCOCC4)cc3)csc2C1 (stereo not given) returned tim10-1 inh 18, NALP3 yeast inh 69*, NALP1 yeast inh 27*, TIM10 inh 11, tim23-1 inh 11, NALP3 confirm 53*, Casp1 ASC ctr 64* and NALP3 retest 52*.
For C=CCc1ccc(OCCn2nnc3ccccc32)c(OC)c1 the results were tim10-1 inh 20, NALP3 yeast inh 53*, NALP1 yeast inh 14, TIM10 inh 5, tim23-1 inh 33, NALP3 confirm 63*, Casp1 ASC ctr 50* and NALP3 retest 31.
For O=C(Nc1cc(Cl)ccc1-n1cncn1)c1ccc([N+](=O)[O-])s1 the results were tim10-1 inh 34, NALP3 yeast inh 82*, NALP1 yeast inh 45*, TIM10 inh 25, tim23-1 inh 47 and NALP3 confirm 91*.
Screening N/C(=N\OC(=O)C1CCCCC1)c1ccncc1 returned tim10-1 inh 19, NALP3 yeast inh -4, NALP1 yeast inh 1, TIM10 inh 14 and tim23-1 inh 11.
Screening COc1ccccc1C(CNC(=O)c1ccc(S(=O)(=O)N2CCCCC2)cc1)N(C)C (stereo not given) returned tim10-1 inh 14, NALP3 yeast inh 1, TIM10 inh 7 and tim23-1 inh 11.
S=C(NCc1ccccn1)Nc1ccccc1 was read as tim10-1 inh 18, NALP3 yeast inh 7, NALP1 yeast inh 24, TIM10 inh -5 and tim23-1 inh -7.
